# Measurements: PubChem BioAssay AID1159583 (ICCB-Longwood Screening Facility, Harvard Medical School, 2016)
# Values joined by “and” are separate entries in the source; they are usually repeats but may differ in a detail not shown here. Equal values may be shown once. Screen size: about 300,000 compounds; about 310 (0.1%) were called active. Rule as the data show it: active = fluorescence inhibition mostly above about 23% (no sharp cut-off); inactive = mostly below about 17%. The sample as a whole holds a higher share of actives than the screen did.
# Experiment: hypoxia reporter signal reduction in M. tuberculosis – fluorescence, absorbance growth readout, primary screen (AID 1159583)
# Settings: M. tuberculosis hypoxia-regulated fluorescent reporter, stronger effect = higher value, concentration not given here; growth inhibition: measured here: M. tuberculosis growth (absorbance)
SMILES,fluorescence inhibition,growth inhibition
CC(=O)OCC1OC(CC=NOCC(O)C2OC3OC(C)(C)OC3C2O)C=CC1OC(C)=O (stereo unspecified),9.33% (inactive),7.61%
O=C1NC(Cc2ccccc2)C(=O)N2C1C[C@]1(Br)c3ccccc3N(S(=O)(=O)c3ccccc3)C21 (stereo partly specified),4.31% (inactive) and 12.8% (inactive),6.26% and 10.9%
COCCCN1C(=O)C(=O)C(=C(O)c2ccc(C)cc2)C1c1ccccc1 (stereo unspecified),-3.99% (inactive),-0.925%
Cc1ccc(-c2c(C(=O)NN=Cc3ccc(C)o3)nnn2-c2nonc2N)cc1,3.86% (inactive),8.97%
COc1ccc(C(=O)NN=C(c2ccccc2)c2ccccn2)cc1,-1.57% (inactive),6.08%
O=C1CCCC1=c1sc(=Cc2cccnc2)c(=O)n1-c1ccccc1,9.8% (inactive),5.53%
CC(Oc1ccccc1[N+](=O)[O-])C(=O)NN=Cc1ccoc1 (stereo unspecified),-0.473% (inactive),0.98%
Cc1cccc(C(=O)NN=C2SCC(=O)N2Cc2ccccc2)c1,-0.985% (inactive),-2.16%
Cc1ccc(S(=O)(=O)NN=Cc2ccc(OC3CSC3)cc2)cc1,-5.05% (inactive),2.12%
CCOC(=O)C1C2COc3ccccc3C2N2C(=O)N(c3cccc(F)c3)C(=O)[C@@]12C (stereo partly specified),-2.44% (inactive),3.57%
COc1ccc(C2C=CCN(S(C)(=O)=O)C(C)C(=O)N2Cc2ccc(F)cc2)cc1 (stereo unspecified),18% (inactive),13.9%
CCc1ccc(/C=C2\SC(N3CCOCC3)=NC2=O)cc1,-2.06% (inactive),6.4%
CC(=NNc1nc(C)cc(-c2ccccc2)n1)c1ccc(C)o1,5.64% (inactive),13.1%
COc1ccc(C=NNC(=O)c2ccccc2OC)cc1COc1ccccc1[N+](=O)[O-],1.62% (inactive),-1.45%
Cc1sc2nc(C)n(N=Cc3ccc(O)cc3)c(=O)c2c1C,8.51% (inactive),1.4%
CCOc1c2ccc(C(=O)NC(C)C3CCCCC3)cc2nn1CCOC (stereo unspecified),1.7% (inactive),7.24%
COc1ccccc1C=NNC(=O)CCn1cnc2ccccc21,4.69% (inactive),-0.174%
COC(=O)c1ccc2[nH]c(C(C)O)c(C(C)O)c2c1 (stereo unspecified),-12.5% (inactive),0.422%
O=C(O)c1cc(C(=O)O)cc(-c2ccc(C=c3sc4nc5ccccc5n4c3=O)o2)c1,9.74% (inactive),9.98%
COc1ccc2ccccc2c1C=NNC(=O)c1cccc(Br)c1,6.25% (inactive),6.52%
O=C(NN=Cc1c[nH]c2ccccc12)c1cc2ccccc2o1,0.899% (inactive),8.76%
COc1ccc(-c2sc3ccccc3c2C=Cc2ccc(OC)c(OC)c2)cc1,17.3% (inactive),10%
Cc1nn(-c2ccccc2)c(Cl)c1C=NNC(=O)c1cccc(S(=O)(=O)N2CCCC2)c1,10.2% (inactive),5.33%
COc1ccc(Cl)cc1C(=O)NN=Cc1ccc(N2CCOCC2)cc1,-1.94% (inactive),6.35%
COC(=O)C1C[C@@]2(Br)c3ccccc3N(S(=O)(=O)c3ccccc3)C2N1C(=O)OC (stereo partly specified),-0.203% (inactive),-1.54%
CC(=O)C=C(C)NC(Cc1c[nH]c2ccccc12)C(=O)O (stereo unspecified),-7.06% (inactive),-3.51%

SMILES,fluorescence inhibition,growth inhibition
O=C(Cc1cccs1)NN=C/C=C/c1ccco1,8.6% (inactive),14.2%
CCCCN1C(N)=NCC1CCCCN (stereo unspecified),3.89% (inactive),4.01%
CSc1nsc(NN=Cc2ccccc2)c1C#N,1.35% (inactive),9.85%
CC(=NNC(=S)NC1CCCCC1)c1ccc(OC(F)F)cc1OC(F)F,2.47% (inactive),1.1%
CCCCN=C1NC(=Cc2ccco2)C(=O)N1c1ccccc1,8.24% (inactive),10.9%
CC(=NNC(=O)c1cc(-c2ccc(Cl)s2)[nH]n1)c1ccco1,0.382% (inactive),4.98%
NC(Cc1cccc2ccccc12)=NOC(=O)Cc1cccs1,2.6% (inactive),4.27%
C/C(C=NNC(=O)c1ccncc1)=C\c1ccccc1,16.5% (inactive),7.43%
CN1CC2C3C(=O)N(C)C(=O)C3[C@](C)(C1=O)N2C(=O)c1ccc(Cl)c(Cl)c1 (stereo partly specified),18.2% (inactive),5.39%
Cc1ccc(C=NNC(=O)CSc2nc3ccccc3n2C)s1,13.6% (inactive),0.932%
CC(CC(=O)Nc1ccc(Cl)cc1Cl)=NNC(=O)C(=O)N1CCCC1,11% (inactive),5.91%
COC(=O)c1ccc(C=NNC(=O)c2ccc3nc[nH]c3c2)cc1,3.23% (inactive),-1.77%
O=C(NN=Cc1cccc2nccnc12)c1ccncc1,93.3%,
CCc1ccc(S(=O)(=O)NN=Cc2ccc3c(c2)OCO3)cc1,1.76% (inactive),-2.08%
COCCCNC(=S)NN=Cc1ccc(N(C)C)cc1,11.6% (inactive),2.41%
CC(C)(C)OC(=O)NC(Cc1ccccc1)C(=O)NC(CO)C(O)C1CC1C(=O)NC1CC1 (stereo unspecified),14.6% (inactive),4.91%
CCN(CC)c1ccc(C=NNS(=O)(=O)c2cccc([N+](=O)[O-])c2)cc1,-5.38% (inactive),0.14%
COc1ccc(C2CC=C(C(=O)O)C(c3ccccc3F)N2S(=O)(=O)c2ccc(C)cc2)cc1OC (stereo unspecified),19.4% (inactive),4.47%
COc1ccc(C=NNc2nc3ccccc3[nH]2)c(OC)c1OC,1.22% (inactive),-0.982%
CC1(C)CC(=O)CC(=NNC(=O)C2CC2c2ccccc2)C1 (stereo unspecified),-1.34% (inactive),15.1%
COc1ccc2c(Cl)c(C(=O)NN=Cc3c(C)[nH]c4ccccc34)sc2c1,12.9% (inactive),-1.23%
N#CC(=NNc1cccc(F)c1)C(=O)C1CC1,0.893% (inactive),-0.741%
CC(=NNC(=O)c1c(C)nc2ccccn12)c1ccc(C(C)(C)C)cc1,-2.47% (inactive),18.1%
CCN(CC)S(=O)(=O)c1ccc(NN=Cc2ccc(OC)c(OC)c2OC)nc1,6.7% (inactive),6.24%
Cc1ccc(C=NN(C)S(=O)(=O)c2ccc(C)cc2)cc1,-1.94% (inactive),-2.51%
COC(=O)C1=C(C)N(Cc2ccccc2)C(=NCc2ccco2)NC1c1cccc(F)c1 (stereo unspecified),-3.36% (inactive),4.01%

SMILES,fluorescence inhibition,growth inhibition
CCC(C)CCN1C(Nc2ccccc2)=NCC1CC(C)C (stereo unspecified),2.94% (inactive),9.85%
COc1ccccc1C=NNC(=O)c1ccc2c(c1)OCO2,14.7% (inactive),5.14%
CCOC(=O)NN=CC=Cc1ccco1,5.07% (inactive),6.05%
COc1ccc(C2CC(=O)C=C(c3ccc(Cl)cc3C)C2)cc1 (stereo unspecified),14.8% (inactive),2.62%
COc1cccc(CNC(=O)COC(=O)CN2C(=O)NC3(CCCCC3C)C2=O)c1 (stereo unspecified),-6.03% (inactive),2.37%
COc1cc(C=NNC(=S)NCc2ccccc2)ccc1OCC#N,8.67% (inactive),7.58%
O=C1/C(=C\c2cccnc2)CN(Cc2ccccc2)C/C1=C\c1cccnc1,53.7% (active),35.7%
COc1ccc(C=NN=C(N)c2nonc2N)cc1,10.3% (inactive),6.79%
COc1cccc(C(=O)NN=C(c2ccccc2)c2ccccn2)c1,5% (inactive),11%
COc1ccc2c(c1)C1C(CO2)C(c2ccccc2)[C@]2(C)C(=O)Nc3cc(F)c(F)cc3C(=O)N12 (stereo partly specified),12.4% (inactive),11.9%
COc1cc(C=NNC(=O)Cc2c[nH]c3ccccc23)cc(OC)c1OC,1.09% (inactive),3.89%
N#Cc1ccc(OCC(=O)NN=CC2CC=CCC2)cc1 (stereo unspecified),15.6% (inactive),1.47%
CCC(=NNC(=O)CSCc1ccccc1Br)c1ccc2c(c1)OCCO2,0.753% (inactive),1.89%
Cc1ccccc1CN1C(=O)C(C)SC1=NN=Cc1ccco1 (stereo unspecified),7.25% (inactive),1.63%
Cc1ccccc1CN1C(Cc2ccccc2)COCCS1(=O)=O (stereo unspecified),6.62% (inactive),4.01%
COc1ccc(OC)c(C=NNC(=O)c2[nH]ncc2Br)c1,17.8% (inactive),3.99%
COc1cccc(C=NNC(=O)CSCC(=O)Nc2ccccc2)c1O,0.94% (inactive),11.7%
COc1ccc(C2CC(=O)C=C(c3ccc(OC(F)(F)F)cc3)C2)cc1OC (stereo unspecified),-7.53% (inactive),0.871%
CC(Cc1ccccc1)=NNC(=O)CNC(=O)c1cccc(Br)c1,-10% (inactive),-2.78%
CC=CC=CC(=O)Nc1cccc(C2=NOC3(C2)CC(C(N)=O)N(C(=O)c2ccccc2C(=O)c2ccccc2)C3)c1 (stereo unspecified),-0.767% (inactive),8.5%
CC1CC2C3CCC4=CC(=O)C=C[C@]4(C)[C@@]3(F)C(O)C[C@]2(C)C1C(=O)CO (stereo partly specified),-3.35% (inactive),0.308%
COc1ccc(C=NNc2c(Cl)cc(Cl)cc2Cl)cc1CN1CCOCC1,-4.05% (inactive),12.6%
CC#CCN1c2ccccc2[C@]23CC(C(=O)OC)N(C(C)=O)C2=NC(C(=O)OC)=C(C(=O)OC)C13 (stereo partly specified),21.5% (inactive),5.39%
COC(=O)c1ccc(C=NN2C(C)CCCC2C)cc1 (stereo unspecified),12.1% (inactive),0.227%
